This is an account of results in PubChem BioAssay (NCI).

Experiment [1] can be described thus: NCI Yeast Anticancer Drug Screen. Data for the rad50 strain (AID 155).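 Also: 0% = growth of vehicle-only cultures of the same strain.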 The settings on record: S. cerevisiae rad50 strain growth inhibition; at 50.0 µM; active compounds read high. In outline: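 Vehicle-treated cultures provide the reference for the growth inhibition reported for compound-exposed, repair-deficient yeast.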
Experiment [2] is described as follows: NCI Yeast Anticancer Drug Screen. Data for the mec2-1 strain (AID 157). The settings on record: S. cerevisiae mec2-1 strain, at 50.0 µM, active compounds read high. In outline: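 Strain: mec2-1 (DNA repair/cell cycle alteration). Compound exposure, then growth measured; inhibition expressed relative to vehicle.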
Experiment [3] is described as follows: NCI Yeast Anticancer Drug Screen. Data for the sgs1 mgt1 strain (AID 161).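 Also: 0% = growth of cultures given vehicle only.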 The settings on record: S. cerevisiae sgs1 mgt1 strain, at 50.0 µM, active compounds read high. In outline: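 Mutant yeast exposed to compound; growth scored against vehicle-only wells.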
Experiment [4] in a line: NCI Yeast Anticancer Drug Screen. Data for the cln2 rad14 strain (AID 165).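 Also: 0% = growth equal to vehicle treated cultures.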 The note with it: S. cerevisiae cln2 rad14 strain, at 50.0 µM, active compounds read high. An outline of the steps:
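Compounds are applied to the cln2 rad14 yeast strain, and growth is then compared with that of vehicle-treated cultures to give inhibition.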

Experiment [5] is described as follows: NCI Yeast Anticancer Drug Screen. Data for the bub3 strain (AID 167). The settings on record: S. cerevisiae bub3 mutant strain, at 50.0 µM, active compounds read high. In outline: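 Mutant yeast screening strain plus compound; vehicle-treated cultures serve as the 0% inhibition reference.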
Experiment [6] can be described thus: NCI Yeast Anticancer Drug Screen. Data for the mlh1 rad18 strain (AID 175). The note with it: S. cerevisiae mlh1 rad18 strain growth inhibition; at 50.0 µM; active compounds read high. An outline of the steps:
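Read-out is yeast growth inhibition, calculated against vehicle-only controls. The compound was applied to a strain engineered with DNA damage repair alterations.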

About 79,000 compounds went through this panel and 15% of them were active in at least one assay; those are over-represented in the sample as a whole. Unmarked numbers belong to inactive results. The source made the active and inactive calls. Rule as the data show it: active = growth inhibition above about 70%; inactive = the rest.

Take `CCOC(=O)CC(=O)CCl.[Cu+2]`: the growth inhibition in experiment [1] is -14.9%; in experiment [2] it was -8.9%; in experiment [3] it was -40.4%; in experiment [4] it was -31.6%; in experiment [5], -15.9%; in experiment [6], -3.2%.
Consider `O=c1c(O)c(-c2ccccc2)oc2ccccc12`, for which the growth inhibition is 12.6% in experiment [1]; 14.8% in experiment [2]; 35.5% in experiment [3]; 15.6% in experiment [4]; 42.5% in experiment [5]; 34.8% in experiment [6].
In the case of `COc1ccc2c(c1)C1(C)CCN(CCc3ccccc3)C(C2)C1C` (stereo unspecified), the growth inhibition is 24.9% in experiment [1]; 15.4% in experiment [2]; 20.7% in experiment [3]; 0.05% in experiment [4]; 6.25% in experiment [5]; 24.4% in experiment [6].
Turning to `CC(Cl)CN1CCN(CC(C)Cl)CC1` (stereo unspecified), the growth inhibition was 2.95% in experiment [1]; -16.7% in experiment [2]; 34.4% in experiment [3]; 4.4% in experiment [4]; 31.9% in experiment [5]; -10.3% in experiment [6].
Turning to `COP(=O)(Oc1ccccc1)Oc1ccccc1`, the growth inhibition in experiment [1] is 17.6%; in experiment [2] it was -17.5%; in experiment [3] it was 23.9%; in experiment [4] it was 13.1%; in experiment [5], 25.9%; in experiment [6], 18.5%.
`N#CC(CCN1CCC(Nc2ccccc2)(c2nnnn2C2CCCCC2)CC1)(c1ccccc1)c1ccccc1`: the growth inhibition in experiment [1] is -13.8%; in experiment [2] it was -16.6%; in experiment [3], 3.75%; in experiment [4], -5.15%; in experiment [5] it was 4.05%; in experiment [6] it was -21.6%.
Turning to `C=CCOCC1CO1` (stereo unspecified), the growth inhibition is 9.1% in experiment [1]; -5.1% in experiment [2]; 11.1% in experiment [3]; -8.6% in experiment [4]; -1.7% in experiment [5]; 15.8% in experiment [6].
For `COC(=O)c1ccccc1N`, the growth inhibition in experiment [1] is 13.5%; in experiment [2] it was 1.95%; in experiment [3] it was -0.55%; in experiment [4], -29.5%; in experiment [5] it was -2.9%; in experiment [6], -6.75%.
Consider `O=C(O)C(Oc1nc(=S)[nH]c(=S)[nH]1)(c1ccc(Cl)cc1)c1ccc(Cl)cc1`, for which the growth inhibition is -1.5% in experiment [1]; 6.55% in experiment [2]; -23.2% in experiment [3]; 0.55% in experiment [4]; -10.7% in experiment [5]; -8.8% in experiment [6].
For `O=C(COc1ccc(Cl)c(Cl)c1)Nc1ccc[n+](Cc2ccc(S(=O)(=O)F)c(Cl)c2)c1`, the growth inhibition is 62% in experiment [1]; 94.3% (active) in experiment [2]; 98.3% (active) in experiment [3]; 95.8% (active) in experiment [4]; 94.8% (active) in experiment [5]; 99.5% (active) in experiment [6].
Turning to `O=[N+]([O-])c1ccc(Cl)c(OCCCOc2ccc(S(=O)(=O)F)cc2)c1`, the growth inhibition in experiment [1] was -8.7%; in experiment [2] it was -6.9%; in experiment [3], 8.05%; in experiment [4] it was 3.7%; in experiment [5], -3.75%; in experiment [6], 7.85%.
Take `CCC1(CCC(C)C)C(=O)NC(=O)N(C)C1=O` (stereo unspecified): the growth inhibition in experiment [1] is -6.05%; in experiment [2], -1.2%; in experiment [3], -1.75%; in experiment [4], -19.4%; in experiment [5] it was -11.3%; in experiment [6], -4.05%.
As for `C[C@]12CC[C@@H]3C4=CC(=O)CC[C@@H]4CC[C@H]3[C@@H]1CC[C@@H]2O`, the growth inhibition in experiment [1] is -4.3%; in experiment [2], -12.1%; in experiment [3] it was 5.2%; in experiment [4], -8.45%; in experiment [5], 4.8%; in experiment [6] it was -2.75%.
Turning to `CCC1(C(C)C=C(C)C)C(=O)NC(=O)NC1=O` (stereo unspecified), the growth inhibition in experiment [1] was -28.6%; in experiment [2], -12.4%; in experiment [3], -4.75%; in experiment [4], 1.45%; in experiment [5] it was 10.3%; in experiment [6] it was -10.2%.
Consider `CCOC(=O)C[Se]CC(=O)OCC`, for which the growth inhibition in experiment [1] is -8.65%; in experiment [2], 11.2%; in experiment [3], 11.2%; in experiment [4] it was -14.2%; in experiment [5], 43.8%; in experiment [6], 28.3%.
As to `COc1cc(C2c3cc4c(cc3OC(O)C2C)OCO4)cc(OC)c1O` (stereo unspecified), the growth inhibition is -13.2% in experiment [1]; -49.9% in experiment [2]; -23.9% in experiment [3]; 8.25% in experiment [4]; -2.9% in experiment [5]; -5.75% in experiment [6].
Regarding `O=C(Nc1cc(Cl)c(Cl)cc1Cl)C(=O)C1C(=O)NC(=S)NC1=O`, the growth inhibition in experiment [1] was 0.35%; in experiment [2] it was -8.2%; in experiment [3], -9%; in experiment [4] it was 9.75%; in experiment [5] it was 12.9%; in experiment [6] it was -22.4%.
Consider `O=C(COc1cccc(Cl)c1)Nc1cccc(NC(=O)c2ccc(S(=O)(=O)F)cc2)c1`, for which the growth inhibition in experiment [1] is 2.75%; in experiment [2], 5.95%; in experiment [3], -6.85%; in experiment [4] it was -17.2%; in experiment [5] it was -5.75%; in experiment [6] it was 9.2%.
In the case of `CCOS(=O)(=O)c1ccc(C)cc1`, the growth inhibition in experiment [1] is 13.8%; in experiment [2] it was 8.25%; in experiment [3] it was 3.35%; in experiment [4], -0.95%; in experiment [5] it was 8.45%; in experiment [6] it was -5.2%.
As for `COC(C)C(O)(C(=O)OCC1=CCN2CCC(O)C12)C(C)(C)O` (stereo unspecified), the growth inhibition in experiment [1] is 1.25%; in experiment [2] it was -5.35%; in experiment [3] it was 21.4%; in experiment [4] it was 5.4%; in experiment [5] it was 10.1%; in experiment [6], -52.4%.
For the molecule `CCOC(=O)/C(C#N)=C(/SC)N1CC1`, the growth inhibition is 1.9% in experiment [1]; 12% in experiment [2]; 1.4% in experiment [3]; -7.2% in experiment [4]; 6.8% in experiment [5]; -2% in experiment [6].
